Most compounds without a hit are left out; they make up all but 4.8% or so of the library.
ssDAF12 agonist – activators of S. stercoralis DAF-12 nuclear receptor; HEK293 ssDAF-12/GRIP1 lit1-tk-luc reporter, luminescence; % of 3 µM dafachronic acid response; activation, % at 6.8 µM; hit rate 1% among 370,000;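 active means activation above the mean over all tested compounds plus 3 SD, cut at about 0.9% in these data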;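 further: 0% = DMSO-only wells and 100% = 3 µM delta7-dafachronic acid wells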
DAX1 inh-1 – blocks DAX1 repression of SF-1 activated StAR promoter; HEK293T StAR-luciferase reporter, SF-1/DAX-1 repression relief; inhibition, % at 6.8 µM; hit rate 1.1% among 370,000; AID 652010;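 active means inhibition above the mean over all tested compounds plus 3 SD, cut at about 3.6% in these data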;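 further: 0% = DAX-1 cells with DMSO and 100% = cells lacking DAX-1 with DMSO; higher inhibition means more luminescence from relief of DAX-1 repression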
DAX1 inh-2 – NR0B1 (DAX1) inhibition. P51843. inhibition, % at 6.75 µM. hit rate 0.99% among 340,000. HEK293 Gal4-DAX1 luciferase reporter, luminescence;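 active means inhibition above the mean over all tested compounds plus 3 SD, cut at about 4.2% in these data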;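 further: 0% = DAX1-transfected cells with DMSO and 100% = empty-vector control cells with DMSO; inhibition shows as a rise in luminescence from relieved DAX1 repression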
SMARCA2 act – activators of SMARCA2 function | MG213 cells, MMTV-luciferase reporter, dexamethasone, overnight | activation, % at 9.1 µM | hit rate 1% among 370,000; in the data active means activation above about 7.8%;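 further: 0% = vehicle wells and 100% = reference activator wells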
hgDAF-12 ag – agonists of H. glycines DAF-12 nuclear receptor. activation, % at 6.8 µM. HEK293 GAL4-hgDAF12 UAS-luciferase reporter, agonist luminescence; normalized to butyrate control. AID 687014. hit rate 1.8% among 370,000;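 active means activation above a cutoff set at the mean of all screened compounds plus 3 SD, cut at about 10% in these data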;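 further: 0% = DMSO wells and 100% = sodium butyrate wells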
hcDAF12 agonist – activates DAF-12 receptor from parasite H. contortus; HEK293 hcDAF-12 lit1-tk-luc reporter, luminescence; 0% DMSO, 100% Δ7-dafachronic acid; activation, % at 6.8 µM; hit rate 1.4% among 370,000; AID 652067;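 active means activation above the mean of all tested compounds plus 3 SD, cut at about 5.5% in these data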;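 further: 100% = response to 3 µM Δ7-dafachronic acid high control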
DAX1 conf – confirmation of human DAX1 (NR0B1) inhibitors | shares compounds with DAX1 inh-1 | HEK293T StAR-promoter luciferase reporter, SF-1/DAX-1 repression | inhibition, % at 6.8 µM | hit rate 87% among 2,400 | AID 652134;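 active means inhibition above the average of every tested compound plus 3 SD, cut at about 3.8% in these data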;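 further: 0% = DAX-1 cells with DMSO and 100% = no DAX-1 control cells with DMSO; active compounds raise luminescence by relieving repression of the StAR reporter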
SF1 mutant ctr – nonselective inhibitor or artifact in SF-1 mutant DAX1 counter-screen | HEK293 StAR-luciferase, SF-1 AF2 mutant, luminescence | AID 652136 | shares compounds with DAX1 inh-1 | hit rate 78% among 2,400 | inhibition, % at 6.8 µM;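 active means inhibition above the mean of all tested compounds plus 3 SD, cut at about 3% in these data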;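 further: 0% = DAX-1 transfected cells with DMSO and 100% = cells without DAX-1 with DMSO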
LXR ag – LXR-beta agonism as hcDAF-12 counter-screen; 3,400 tested, under 10 active; shares compounds with hcDAF12 agonist; activation, % at 6.8 µM; HEK293 Gal4-LXR tk-luc reporter, luminescence, 24 h; normalized: DMSO 0%, positive control 100%; AID 743027;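 active means mean percent activation of the reporter above a cutoff set as the average over tested compounds plus their standard deviation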
Target sequence (P55055 whole entry, looked up, the tested form may be a part): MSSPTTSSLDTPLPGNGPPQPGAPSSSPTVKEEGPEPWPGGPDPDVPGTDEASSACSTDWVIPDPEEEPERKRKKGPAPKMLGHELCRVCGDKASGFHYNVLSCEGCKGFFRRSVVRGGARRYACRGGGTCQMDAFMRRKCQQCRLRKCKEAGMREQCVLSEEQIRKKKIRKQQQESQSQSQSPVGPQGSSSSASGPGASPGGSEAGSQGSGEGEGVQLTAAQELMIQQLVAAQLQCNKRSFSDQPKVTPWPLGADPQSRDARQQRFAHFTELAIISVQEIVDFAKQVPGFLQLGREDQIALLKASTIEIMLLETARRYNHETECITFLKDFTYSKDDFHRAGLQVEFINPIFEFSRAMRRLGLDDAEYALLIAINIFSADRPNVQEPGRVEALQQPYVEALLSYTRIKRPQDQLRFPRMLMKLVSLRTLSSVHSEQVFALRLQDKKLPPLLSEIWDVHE
hcDAF12 conf – confirmation of H. contortus DAF-12 agonists | hit rate 61% among 3,400 | shares compounds with hcDAF12 agonist | HEK293 hcDAF-12 lit1-tk-luc reporter, luminescence; % of Δ7-dafachronic acid response | activation, % at 6.8 µM;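 active means mean activation across triplicate tests above the threshold derived from the earlier primary screen, cut at about 5.5% in these data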;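 further: 0% = DMSO only wells and 100% = 3 µM Δ7-dafachronic acid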
hgDAF12 ag – confirmation of H. glycines DAF-12 agonists; HEK293 GAL4-hgDAF12 luciferase reporter, agonist mode; percent of butyrate response; activation, % at 6.8 µM; hit rate 80% among 3,300; shares compounds with hgDAF-12 ag;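 active means mean activation over triplicate wells above the hit cutoff derived from the earlier primary screen, cut at about 11% in these data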;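 further: 0% = DMSO low control and 100% = 2 mM sodium butyrate high control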
LXRb DAF12 ctr – LXR-beta agonism as DAF-12 counter-screen. AID 743051. 3,300 tested, under 10 active. HEK293 Gal4-LXR luciferase reporter, 24 h. shares compounds with hgDAF-12 ag. activation, % at 6.8 µM;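 active means mean activation of the triplicate above a set limit carried over from the primary screen, none filed active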
Starred values were filed as active, the others as inactive.

C=CCn1c(SCC(=O)NCC)nnc1-c1cc2c(s1)CCC(CC)C2 (configuration not stated) was read as ssDAF12 agonist -0.6, DAX1 inh-1 1.3, DAX1 inh-2 -2.5, SMARCA2 act 0.8, hgDAF-12 ag 3.1 and hcDAF12 agonist -2.4.
Cc1ccc(/C=C(\C#N)C(=O)Nc2ccccn2)o1 was read as ssDAF12 agonist 0.7, DAX1 inh-1 10.7*, DAX1 inh-2 3.2, SMARCA2 act 6.7, hgDAF-12 ag 17.6*, hcDAF12 agonist 2.7, DAX1 conf 10.1*, SF1 mutant ctr 7.6*, hgDAF12 ag 12.8* and LXRb DAF12 ctr 0.8.
`O=C(NNC(=S)Nc1ccccc1Cl)c1ccccc1` gave ssDAF12 agonist 0.6, DAX1 inh-1 14.8*, DAX1 inh-2 3.0, SMARCA2 act 5.3, hgDAF-12 ag 13.8*, hcDAF12 agonist 3.4, DAX1 conf 11.7*, SF1 mutant ctr 8.2*, hgDAF12 ag 17.8* and LXRb DAF12 ctr 0.6.
Screening Cc1cccc(C)c1NC(=O)c1cnn(-c2ccccc2)c1C returned ssDAF12 agonist -1.1, DAX1 inh-1 -0.6, DAX1 inh-2 0.6, SMARCA2 act -1.7, hgDAF-12 ag 1.3 and hcDAF12 agonist -0.1.
CC(C)Cc1nnc(NC(=O)c2ccc3c(c2)OCCO3)s1 was read as ssDAF12 agonist 0.2, DAX1 inh-1 8.1*, DAX1 inh-2 0.5, SMARCA2 act 4.9, hgDAF-12 ag 15.3*, hcDAF12 agonist 5.8*, DAX1 conf 14.7*, SF1 mutant ctr 7.1*, hgDAF12 ag 13.4* and LXRb DAF12 ctr 0.8.
Cc1ccnc(NC(=O)c2ccc3c(c2)OCO3)c1 was read as ssDAF12 agonist -0.8, DAX1 inh-1 4.9*, DAX1 inh-2 -1.4, SMARCA2 act 6.8, hgDAF-12 ag 18.2*, hcDAF12 agonist 6.3*, DAX1 conf 7.0*, SF1 mutant ctr 3.7*, hgDAF12 ag 11.0* and LXRb DAF12 ctr 0.7.
For CCCCn1cnc2c(SCc3ccc([N+](=O)[O-])cc3)nc(N)nc21 the results were ssDAF12 agonist -1.7, DAX1 inh-1 -0.1, DAX1 inh-2 -1.3, SMARCA2 act -0.8, hgDAF-12 ag -3.6 and hcDAF12 agonist -2.8.
For COc1ccc2c(c1)CC/C2=N\NC(=O)c1ccccc1 the results were ssDAF12 agonist -0.6, DAX1 inh-1 0.8, DAX1 inh-2 3.2, SMARCA2 act 2.0, hgDAF-12 ag 9.3 and hcDAF12 agonist 2.7.
Cc1cccc(/C(N)=N/OC(=O)c2ccc3c(c2)OCO3)c1 was read as ssDAF12 agonist 0.5, DAX1 inh-1 5.4*, DAX1 inh-2 1.1, SMARCA2 act 2.7, hgDAF-12 ag 14.8*, hcDAF12 agonist 8.6*, DAX1 conf 10.8*, SF1 mutant ctr 6.8*, LXR ag 0.9, hcDAF12 conf 6.7*, hgDAF12 ag 13.7* and LXRb DAF12 ctr 1.0.
For O=c1[nH]c2ccccc2nc1Cc1ccc(Cl)cc1 the results were ssDAF12 agonist -1.0, DAX1 inh-1 0.3, DAX1 inh-2 1.0, SMARCA2 act -2.4, hgDAF-12 ag -0.5 and hcDAF12 agonist -0.3.
Screening CN1OC[C@@H]2CN[C@H](c3ccc(-c4cccc(F)c4)cc3)C[C@@H]21 returned ssDAF12 agonist 0.1, DAX1 inh-1 6.2*, DAX1 inh-2 4.0, SMARCA2 act -0.2, hgDAF-12 ag 13.4*, hcDAF12 agonist 2.1, DAX1 conf 6.3*, SF1 mutant ctr 2.2, hgDAF12 ag 7.0 and LXRb DAF12 ctr 0.4.
For O=C(Nc1ccc2c(c1)OCO2)c1cc(Cl)ccn1 the results were ssDAF12 agonist 0.4, DAX1 inh-1 6.5*, DAX1 inh-2 1.9, SMARCA2 act 3.9, hgDAF-12 ag 15.7*, hcDAF12 agonist 5.4, DAX1 conf 11.7*, SF1 mutant ctr 5.3*, hgDAF12 ag 17.0* and LXRb DAF12 ctr 0.8.
`O=C(c1ccccc1)n1ccc(-c2cnc(-c3ccccc3)s2)n1` gave ssDAF12 agonist 1.0*, DAX1 inh-1 4.9*, DAX1 inh-2 0.6, SMARCA2 act 6.7, hgDAF-12 ag 18.2*, hcDAF12 agonist 7.7*, DAX1 conf 13.0*, SF1 mutant ctr 5.6*, LXR ag 1.5, hcDAF12 conf 7.1*, hgDAF12 ag 19.6* and LXRb DAF12 ctr 1.2.
For Cc1c(-n2cccc2C=O)cccc1[N+](=O)[O-] the results were ssDAF12 agonist -1.6, DAX1 inh-1 -0.8, DAX1 inh-2 -0.4, SMARCA2 act 2.3, hgDAF-12 ag 1.2 and hcDAF12 agonist 1.2.
For O=C1C=C(c2cccc3c2oc2ccccc23)C[C@@H](c2ccc(F)cc2)C1 the results were ssDAF12 agonist -1.1, DAX1 inh-1 0.1, DAX1 inh-2 2.2, SMARCA2 act -0.2, hgDAF-12 ag 1.2 and hcDAF12 agonist -0.2.

Bioassay records from PubChem BioAssay.
